Assay [1] in a line: P-glycoprotein substrates identified in KB-8-5-11 adenocarcinoma cell line, qHTS therapeutic library screen (AID 1346987). Also: nearly all actives have a fitted effect of over 65% in size. As to activity change, negative = cytotoxicity: series mostly up to about 44 µM; % is scaled to controls: 0 for no effect and ±100 for the full control effect. Summed up:
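Luminescence from CellTiter-Glo, read 5 min after addition, quantified survival of KB-8-5-11 (P-gp-overexpressing) cells exposed to compounds for 72 h. AC50 was derived from concentration-response curves.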

A short description of assay [2]: Confirmatory screen GU Rhodamine qHTS for Zika virus inhibitors qHTS (AID 1347157). Also: nearly all actives have a fitted effect of over 70% in size. Also: potency is read from the fitted curve at half-maximal effect.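 As to activity change, negative = inhibition: plate controls were no-inhibitor wells for no effect and no-enzyme wells for full effect.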 The method in brief:
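A qHTS format was used, with compound concentrations ranging up to 114 microM. Each compound was preincubated with 25 nM NS2B-NS3 protease, and the substrate was then added at 1.5 microM. Curves were fitted with a 4-parameter Hill model.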

The subject of assay [3] is Zika virus NS2B-NS3 protease (linked construct). Put plainly: Primary screen NINDS Rhodamine qHTS for Zika virus inhibitors (AID 1347160). Also: nearly all actives have a fitted effect of over 55% in size. Also: potency is read from the fitted curve at half-maximal effect. As to activity change, negative = inhibition: % is scaled to controls: 0 for no effect and ±100 for the full control effect. Summed up:
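Single-chain NS2B-NS3 protease, 25 nM, pH 8.0; compounds preincubated 15 min. Activity: Rhodamine110 release from 1.5 microM substrate over 15 min, room temperature, data fitted to 4-parameter Hill.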

A short description of assay [4]: Confirmatory screen NINDS Rhodamine qHTS for Zika virus inhibitors (AID 1347161). Also: nearly all actives have a fitted effect of over 60% in size. Also: potency is read from the fitted curve at half-maximal effect.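 As to activity change, negative = inhibition: purified Zika NS2B-NS3 protease with linked NS2B cofactor domain and Rhodamine110 peptide substrate; series mostly up to about 110 µM; plate controls were no-inhibitor control for no effect and no-enzyme control for full effect.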 The method in brief:
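Enzyme (25 nM, linked NS2B-NS3) was preincubated 15 min with compound in 10 mM Tris-HCl pH 8.0, 0.01% Tween 20. Rhodamine110 substrate (1.5 microM) was then added and fluorescence read at start and after 15 min.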

Assay [5] deals with Zika virus NS2B-NS3 protease (linked construct). Kind of assay: 384 well plate NINDS Rhodamine confirmatory qHTS for Zika virus inhibitors (AID 1347164). Also: potency is read from the fitted curve at half-maximal effect; nearly all actives have a fitted effect of over 65% in size. The method in brief: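 Cleavage of Ac-LKRR-Rhodamine 110 (10 microM final) by linked protease (final 5, 30 or 60 nM) was followed as fluorescence at 485/538 nm after 25 min, room temperature, dark. Compounds preincubated ~15 min.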

The subject of assay [6] is Zika virus NS2B-NS3 protease (unlinked complex). Put plainly: Primary screen GU Rhodamine qHTS for Zika virus inhibitors: Unlinked NS2B-NS3 protease assay (AID 1347159). Also: nearly all actives have a fitted effect of over 60% in size. Also: potency is read from the fitted curve at half-maximal effect. As to activity change, negative = inhibition: % is scaled to controls: 0 for no effect and ±100 for the full control effect. Summed up:
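Unlinked NS2B/NS3, 25 nM; Rhod110 peptide, 1.5 microM; compounds, up to 114 microM. Reaction run 15 min at RT in 10 mM Tris-HCl pH 8.0, 0.01% Tween 20; kinetic fluorescence change fitted with a 4-parameter Hill model.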

In assay [7] the test system is Zika virus NS2B-NS3 protease (linked construct). Kind of assay: Confirmatory screen NINDS AMC qHTS for Zika virus inhibitors (AID 1347152). Also: nearly all actives have a fitted effect of over 70% in size. Also: potency is read from the fitted curve at half-maximal effect.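 As to activity change, negative = inhibition: AMC fluorescence gain from cleaved Bz-Nle-KRR-AMC substrate over 15 min; top concentration of the series differs between compounds; 0% = no-inhibitor control and -100% = no-enzyme control.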 The method in brief: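 Concentration-response confirmation used the NINDS linked protease (NS2B hydrophilic domain joined to NS3 protease domain), 1 nM, with a 15-min compound preincubation. Substrate, Nle-KRR-AMC at 10 microM, was read by UV fluorescence before and after 15 min.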

The test system of assay [8] is Zika virus NS2B-NS3 protease (linked). Put plainly: 384 well plate NINDS AMC confirmatory qHTS for Zika virus inhibitors (AID 1347163). Also: potency is read from the fitted curve at half-maximal effect; nearly all actives have a fitted effect of over 50% in size. The method in brief: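 Fluorescence at 355/460 nm was read after 25 minutes of cleavage of 30 microM Ac-VKTGKR-AMC at room temperature, in the dark. Before substrate addition, compounds (up to 1 mM final) sat ~15 minutes with 5, 30 or 60 nM linked protease. Signals were normalized to no-enzyme and no-inhibitor wells.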

Assay [9] is described as follows: Vero cells viability qHTS for Zika virus inhibitors (AID 1347167). Also: % is scaled to controls: 0 for no effect and ±100 for the full control effect. The method in brief: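 Luminescent ATP readout (CellTiter Glo) after 30 min at 37 degrees C gives viability; cells in DMEM + 4% FBS were treated 24 to 48 hours with compound, following overnight attachment.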
Assay [10] has as its system Zika virus NS2B-NS3 protease (unlinked complex). Kind of assay: Confirmatory screen GU AMC qHTS for Zika virus inhibitors (AID 1347153). Also: potency is read from the fitted curve at half-maximal effect; nearly all actives have a fitted effect of over 70% in size. The method in brief: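 Unlinked enzyme 25 nM, Tris pH 8.0/0.01% Tween 20; cpd 15 min RT, dark; + AMC substrate 10 µM (Km 18.3 µM); 340/450 nm read at t0 and 15 min; % inhibition → 4-param fit.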
A short description of assay [11]: ZIKV-mCherry secondary qHTS for Zika virus inhibitors (AID 1347158). Also: top concentration of the series differs between compounds. The method in brief: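 Compounds were tested in Vero monkey kidney cells infected with recombinant mCherry-expressing Zika virus at MOI 1 for 48-72 h at 37 °C. Fixed cells were nuclear-stained and imaged, and infection rate was taken as the fraction of mCherry-positive cells.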

Molecules are shown by their SMILES. Inconclusive results are not listed. Values without a mark were called inactive. The source made the active and inactive calls. Calls follow the shape of the dose curve; as a rule, active = well fitted curve in the direction sought with a large enough effect; inconclusive = small, poorly fitted or top-dose-only effect, or another doubt; inactive = no such curve, though single readings can be large; an effect the other way counts as inactive or inconclusive. Where a SMILES comes first, the peptide text is derived from it. The star is where a group is joined. Hexanoyl = CCCCCC(=O)*; PhAc = O=C(Cc1ccccc1)*

`CC1(C)CC[C@]2(C(=O)O)CC[C@]3(C)C(=CCC4[C@@]5(C)CC[C@H](O[C@@H]6O[C@H](C(=O)O)[C@@H](O)[C@H](O)[C@H]6O)C(C)(C)C5CC[C@]43C)C2C1` (stereo partly drawn): the Potency entry in assay [1] and in assay [3] was “inactive” throughout. Moreover, the Potency is 5.84 µM (active) in [2], 6.55 µM (active) in [4] and 2.24 µM (active) in [5].

`CCC[C@H](N[C@@H](C)C(=O)N1[C@H](C(=O)O)C[C@@H]2CCCC[C@@H]21)C(=O)O`: the Potency result in assay [1] and in assay [6] was “inactive” each time.

As for `COc1cc(Nc2ccc([N+](=O)[O-])cc2C(=O)O)cc2ccccc12`, the Potency result in assay [1] is “inactive”. For the same compound, the Potency in assay [7] is 15.6 µM (active); in [2], 1.97 µM (active); in assay [6] it was 2.24 µM (active); in assay [3], 2.82 µM (active); in [4], 2.21 µM (active); in assay [8], 2.82 µM (active). The Potency in [5] was 1.41 µM (active). For the same compound, the result in [9] was inactive.

Regarding `CC1CCC2(C)CCC3(C)C(=CCC4C5(C)CCC(O)C(C)(C(=O)O)C5CCC43C)C2C1C` (stereo not drawn), the Potency result in assay [1] is “inactive”. Further, the Potency in assay [6] was 8.91 µM (active).

As to `CCOc1ccc(-c2nn3ncccc3c2-c2ccc(S(C)(=O)=O)cc2)cc1`, the Potency result in assay [1] and in [6] was “inactive” each time.

On to `COc1cc(C)c(C(=O)OC2C(C)OC(OC3CCC(C)C4C3C=C(C)C3/C(C)=C\CC/C(C)=C/C5(C)C=C(C(=O)O)C(C)CC56OC(=O)/C(=C(\O)C34C)C6=O)C(O)C2O)c(OC)c1` (stereo not drawn), for which, in assay [1], the activity change, negative = cytotoxicity was 8.21% [at 9.29 µM]. Moreover, the Potency is 9.37 µM (active) in assay [7]; 9.37 µM (active) in [10]; 2.64 µM (active) in [2]; 1.26 µM (active) in assay [6]; 2.47 µM (active) in [3]; 1.32 µM (active) in assay [4]. In assay [9], the call was inactive.

Turning to `COc1cccc(CNc2ccc(S(=O)(=O)Nc3nc4ccccc4s3)cc2)c1O`, the Potency result in assay [1] and in [11] was “inactive” in each case. Besides, the Potency in assay [2] is 3.93 µM (active); in [6], 3.55 µM (active); in assay [3], 6.31 µM (active); in assay [4], 3.93 µM (active). Moreover, the compound was classed as inactive in [9].

As to `CSCC[C@H](NC(=O)[C@H](CO)NC(=O)[C@H](CCC(=O)O)NC(C)=O)C(=O)N[C@H](C=O)CC(=O)O` (Ac-ESMD-aldehyde), in [1], the activity change, negative = cytotoxicity is 5.02% [at 9.29 µM]. Further, the activity change, negative = inhibition in assay [2] was 8.12% [at 22 µM]; in assay [4] it was 12.5% [at 22.2 µM].

As for `COC(=O)[C@]1(C)CCC[C@@]2(C)C(=O)CC[C@H]3C(=O)C=C(CC[C@@H]21)C3O` (stereo partly drawn), the Potency result in assay [1] and in assay [6] was “inactive” throughout.

For `C[C@@H]1[C@H]2[C@H](O[C@@H]3O[C@H](CO)[C@@H](O)[C@H](O)[C@H]3O)OC=C(C(=O)O)[C@H]2C[C@@H]1OC(=O)/C=C/c1ccc(O)cc1`, the Potency entry in assay [1] is “inactive”. Besides, in [6], the Potency was 31.6 µM (active).

In the case of `CCCCCC(=O)N1CCC[C@H]1C(=O)N[C@@H](Cc1ccc(O)cc1)C(=O)OC` (Hexanoyl-Pro-Tyr-OMe), the Potency result in [1], in assay [2], in [6] and in assay [4] was “inactive” in each case.

`Cc1ccc(C)c(NC(=O)CNS(=O)(=O)c2ccc3[nH]c(=O)oc3c2)c1`: the Potency entry in assay [1] and in assay [6] was “inactive” throughout.

For `CC(CC12CCCN1C(=O)C1CCCN1C2=O)OC(N)=O` (stereo not drawn), the Potency entry in assay [1] and in assay [6] was “inactive” throughout.

With `CC1(C)CC[C@]2(C(=O)O)CC[C@]3(C)C(=CCC4[C@@]5(C)CC[C@H](O[C@H]6O[C@H](C(=O)O)[C@@H](O)[C@H](O[C@@H]7O[C@H](CO)[C@H](O)[C@H](O)[C@H]7O)[C@H]6O)C(C)(C)C5CC[C@]43C)[C@@H]2C1` (stereo partly drawn), the outcome in [1] was “inactive [at 9.29 µM]”. Also, the Potency in assay [6] is 8.91 µM (active).

Take `C/C1=C\CC(C)(C)/C=C/C/C(C(=O)O)=C/CC1`: in [1], the Potency result is “inactive”. For the same compound, the Potency in [6] is 14.1 µM (active).

Take `CCOC(=O)CNC(=O)[C@@H]1CCCN1C(=O)Cc1ccccc1` (PhAc-Pro-Gly-OEt): the Potency result in [1] and in assay [6] was “inactive” in each case.

`CC1C(O)C(O)C2C(C(=O)OCCc3ccc(O)cc3)=COC(O[C@@H]3O[C@H](CO)[C@@H](O)[C@H](O)[C@H]3O)C12` (stereo partly drawn): the Potency entry in assay [1] and in [7] was “inactive” in each case. The Potency was 8.57 µM (active) in assay [2], 8.91 µM (active) in assay [3], 15.2 µM (active) in assay [4] and 3.98 µM (active) in assay [5]. For the same compound, the compound was called inactive in assay [9].

Turning to `O=C1NC(=O)/C(=C/c2cccc(C(F)(F)F)c2)S1`, the Potency entry in assay [1] was “inactive”. Also, the Potency in assay [7] was 17.5 µM (active); in [2], 4.41 µM (active); in assay [6], 2.51 µM (active); in [3] it was 3.55 µM (active); in assay [4], 3.93 µM (active); in assay [8], 100 µM (active). Further, the Potency in [5] is 20 µM (active).

Turning to `CC1OC(O[C@@H]2[C@@H](O)[C@H](OC(=O)[C@]34CCC(C)(C)C[C@H]3C3=CCC5[C@@]6(C)CC[C@H](O[C@@H]7O[C@H](C(=O)O)[C@@H](O)[C@H](O[C@@H]8OC[C@@H](O)[C@H](O)[C@H]8O)[C@H]7O[C@@H]7O[C@H](CO)[C@H](O)[C@H](O)[C@H]7O)[C@@](C)(C=O)C6CC[C@@]5(C)[C@]3(C)C[C@H]4O)O[C@H](C)[C@@H]2OC2OC(C)C(OC3OCC(O)C(O)C3O)C(O)C2O)C(O)C(O)C1O` (stereo partly drawn), the outcome in assay [1] is “inactive [at 9.29 µM]”. The activity change, negative = inhibition in [6] is 7.56% [at 19.1 µM].

These data come from PubChem BioAssay (NCATS).
